{
  "source": "PubChem BioAssay (NCI)",
  "note": "Compounds without any hit were thinned out: in the full panel of roughly 83,000, 20% have a hit.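 Single-concentration screen, 48 h exposure, 96-well plates. Endpoint: percent growth. Below 10 = active.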 The source made the active and inactive calls.",
  "data": [
    {"tested_on": "SF-539 CNS", "assay": "NCI-60 one-dose screen, 48 h (100 = growth as untreated, 0 = no growth, -100 = all killed)", "details": "10 µM unless noted", "values": [
      {"smiles": "COc1cc2oc(-c3cccc(NC(=O)c4cc(N)ccc4Cl)c3)cc(=O)c2c(OC)c1OC", "growth": "94.8% (inactive)"},
      {"smiles": "CC(C)(C)n1cc(-c2ccnc(NCCCNS(=O)(=O)c3cccc(F)c3)n2)c(-c2ccc(Cl)c(O)c2)n1", "growth": "104% (inactive)"},
      {"smiles": "COc1cccc2cc(-c3cc4ccccc4[nH]3)/c(=N\\NC(=O)c3ccc(Cl)cc3)oc12", "growth": "33.1% (inactive)"},
      {"smiles": "Nc1nc(Nc2ccccc2SSc2ccccc2Nc2nc(N)nc(-c3ccc4ccccc4c3)n2)nc(-c2ccc3ccccc3c2)n1", "growth": "99% (inactive)"},
      {"smiles": "O=C(CN1CCN(c2cc(=O)n(-c3ccccc3)c3ccccc23)CC1)Nc1nc(-c2ccccc2)cs1", "growth": "77.1% (inactive)"},
      {"smiles": "CC(Nc1c(C#N)cnc2ccc(-c3cnc(N)nc3)cc12)c1ccccc1", "note": "(centres undefined)", "growth": "2.6% (active)"},
      {"smiles": "CC(=O)Nc1cccc(Nc2nc(N[C@H](C)c3ccccc3)c3ccccc3n2)c1", "growth": "73.9% (inactive)"},
      {"smiles": "CNC1CCc2c(sc(NC(=O)c3ccc(C(C)(C)C)cc3)c2C(N)=O)C1", "note": "(centres undefined)", "growth": "75.8% (inactive)"},
      {"smiles": "COc1cc(OC)cc(C(=O)Nc2cccc(C#Cc3cccc4[nH]nc(N)c34)c2)c1", "growth": "-63.9% (active)"},
      {"smiles": "COc1c(N2CC3CCCNC3C2)c(F)cc2c(=O)c(C(=O)N/N=C/c3ccccc3)cn(C3CC3)c12", "note": "(centres undefined)", "growth": "83.7% (inactive)"},
      {"smiles": "COc1ccccc1-n1cc(C#N)c(N)c1C(=O)c1ccc(Br)cc1", "growth": "82.7% (inactive)"},
      {"smiles": "Nc1nc(-c2cccc([N+](=O)[O-])c2)c(N=Nc2ccccc2)s1", "growth": "71.6% (inactive)"},
      {"smiles": "COc1ccc(-c2nc3ccc(-c4nnc(SCC(=O)Nc5ccc(C(=O)/C=C/c6ccc(Cl)cc6)cc5)o4)cc3[nH]2)cc1", "growth": "87.1% (inactive)"},
      {"smiles": "CCCCCCCn1cc2c(NCCc3ccccc3)ncnc2n1", "growth": "95.9% (inactive)"},
      {"smiles": "COc1ccc(-c2nc3cc(Cl)c(Cl)cc3n2CC(=O)N=Nc2c(O)[nH]c3ccc(OC)cc23)cc1", "growth": "47.2% (inactive)"},
      {"smiles": "CN1CCN(Cc2ccc(NC(=O)c3cncc(C#Cc4cnn5cccnc45)c3)cc2C(F)(F)F)CC1", "growth": "14.8% (inactive)"},
      {"smiles": "Cc1cc(C)c(N2C(=O)CC(Nc3ccc(Cl)cc3Cl)C2=O)c(C)c1", "note": "(centres undefined)", "growth": "96.8% (inactive)"},
      {"smiles": "CC(=O)Nc1cccc(Nc2nc(N[C@@H](C)c3ccccc3)c3ccccc3n2)c1", "growth": "-44% (active)"},
      {"smiles": "COc1cc(-c2nn(C(C)(C)C)cc2-c2ccnc(NCCCNS(=O)(=O)c3cccc(F)c3)n2)ccc1Cl", "growth": "88.4% (inactive)"},
      {"smiles": "NC(=O)c1cccc(-n2ccc3cc(NC(=O)Nc4ccc(N5CCOCC5)c(C(F)(F)F)c4)ccc32)n1", "growth": "-20.5% (active)"},
      {"smiles": "O=S(=O)(Nc1cccc2ccccc12)c1ccc(-c2cnc(C3CC3)o2)cc1", "growth": "7.47% (active)"},
      {"smiles": "CCOC(=O)c1c(N)c(C#N)cn1-c1cc(OC)c(OC)c(OC)c1", "growth": "92.6% (inactive)"},
      {"smiles": "COc1ccc([C@H]2c3[nH]c4ccccc4c3C[C@H]3C(=O)N(C4CCN(Cc5c(Cl)cccc5Cl)CC4)CC(=O)N23)c(OC)c1", "growth": "101% (inactive)"},
      {"smiles": "COc1ccc2c(c1)c(-c1cc(N)n3nc(-c4cn(C)c5ccc(OC)cc45)cc3n1)cn2C", "growth": "94.9% (inactive)"},
      {"smiles": "COc1cc2c(cc1OC)C(Sc1ccc(C)cc1)c1c(nc(N)c(C#N)c1N)O2", "note": "(centres undefined)", "growth": "-86.3% (active)"},
      {"smiles": "C[C@@H](Nc1c(C#N)cnc2ccc(-c3cnc(Cl)c(NS(C)(=O)=O)c3)cc12)c1ccccc1", "growth": "-20.7% (active)"},
      {"smiles": "Cc1ccc(NC(=O)N[C@@H](Cc2cc(F)cc(F)c2)C(=O)NC2C(=O)N3C[C@H](O)C[C@H]3C(=O)N3CCCC[C@H]3C(=O)N[C@@H](CO)C(=O)N3C[C@H](C)C[C@H]3C(=O)O[C@H]2C)c(F)c1", "note": "(some centres undefined)", "growth": "43.5% (inactive)"},
      {"smiles": "O=C(NCc1ncc[nH]1)c1ccc(-c2nc3ccc4[nH]ncc4c3c3c2CCCC3)cc1", "growth": "-2.48% (active)"},
      {"smiles": "CCO/C=N/C1=C(C#N)C(c2ccc(F)cc2)c2sc3c(C)cccc3c2O1", "note": "(centres undefined)", "growth": "-10.1% (active)"},
      {"smiles": "c1cn2c(ccc3nc(-c4cn[nH]c4)c4c(c32)CCCC4)n1", "growth": "63.9% (inactive)"},
      {"smiles": "O=c1[nH]c2ccccc2cc1CSc1ccccc1Nc1nccc(-c2ccc(Cl)cc2)n1", "growth": "82.7% (inactive)"},
      {"smiles": "Cn1ccnc1C(=O)/C=C/c1ccc(NC(=O)c2c(F)c(F)c(F)c(F)c2F)cc1", "growth": "108% (inactive)"},
      {"smiles": "Cc1noc(C)c1CSc1nc2ccccc2n1-c1ccccc1", "growth": "95.3% (inactive)"},
      {"smiles": "Cn1cc(CNc2nc3ccc(OC/C(=C/F)CN)cc3o2)ccc1=O", "growth": "97.1% (inactive)"},
      {"smiles": "CC(C)(C)CC(C)(C)n1nnnc1C(Nc1nccs1)c1cc2cccc3ccc4cccc1c4c32", "note": "(centres undefined)", "growth": "92.7% (inactive)"},
      {"smiles": "COc1ccc(/C(N)=N/C(N)=N/c2nc3ccccc3s2)cc1", "growth": "90.5% (inactive)"},
      {"smiles": "COc1ccc(-c2nn(-c3ccc(S(C)(=O)=O)cc3)cc2/C=N/O)cc1", "growth": "92.1% (inactive)"},
      {"smiles": "CCOc1cccc(-c2nc3sccn3c2-c2ccnc(S(C)(=O)=O)n2)c1", "growth": "94.4% (inactive)"},
      {"smiles": "O=C(c1ccc(Cl)cc1)C1[C@H](c2ccc(Cl)cc2)[C@@H](c2ccccc2)NC12C(=O)Nc1ccccc12", "note": "(some centres undefined)", "growth": "74.8% (inactive)"}
    ]}
  ]
}
